An excerpt weighted towards active compounds, which were near 3.1% of everything screened.
BoNT A protease: BoNT A light chain protease inhibition; 360,000 tested, 0.17% active; multiplex microsphere protease substrate cleavage, flow cytometry; inhibition, % at 10 µM; further: plate controls were buffer without enzyme for full effect and enzyme alone for no effect
SSB-PriA inh: K. pneumoniae PriA-SSBct interaction inhibition; inhibition, % at 33 µM; 430,000 tested, 0.6% active; AlphaScreen SSBct-PriA binding, biotinylated peptide; in the data active means inhibition mostly above about 37%, no sharp cut-off; inactive means mostly below about 20%;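 further: plate controls were negative control peptide for no effect and reference peptide for full effect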
Autofluor counter: flagged as autofluorescent in microsphere protease counterscreen | compound autofluorescence counterscreen, microsphere flow cytometry; hits give high values | fluorescence intensity (test concentration not listed) | 360,000 tested, 3.1% active; in the data active means fluorescence intensity above about 16000; inconclusive means no clear call, values can overlap the other calls
Anthrax LF inh2: anthrax lethal factor protease inhibition. P15917. 360,000 tested, 0.12% active. inhibition, % at 10 µM. multiplex microsphere protease cleavage assay, LF; further: plate controls were buffer without enzyme for full effect and enzyme alone for no effect
BoNT-F LC inh: blocks Botulinum neurotoxin F light chain protease | Multiplex microsphere protease cleavage assay, flow cytometry | inhibition, % at 10 µM | 360,000 tested, 0.22% active | AID 588497; in the data active means inhibition above about 35%, passing the limit was not always enough; inconclusive means no clear call, values can overlap the other calls; further: plate controls were buffer without enzyme for full effect and enzyme alone for no effect
Active calls of the source: *; ? = inconclusive; / = not tested or not shown. Unless noted, no stated cut-off is given here; in the data, active means inhibition above about 30%; inconclusive means no clear call, values can overlap the other calls; inactive means below that.

SMILES	BoNT A protease	SSB-PriA inh	Autofluor counter	Anthrax LF inh2	BoNT-F LC inh
O=C(CSc1nc2ccccc2[nH]1)c1c[nH]c2ccccc12	1.4	64.7*	3433	-2.6	0.4
COc1ccc(CC(C)N2CCN(Cc3ccccc3)CC2)c(OC)c1 (configuration not stated)	7.7	-7.2	18004*	-0.6	9.8
O=C(c1cc(=O)c2ccccc2o1)N1CCC(Oc2ncccc2Cl)CC1	/	5.0	/	/	/
CC(=O)Nc1cccc(NC(=O)CSc2ccc(-c3ccccn3)nn2)c1	-2.0	12.6	3196	-2.9	-1.6
CCN1CCN(C(=S)c2ccc(OCC(=O)N3CCOCC3)cc2)CC1	1.3	7.7	19327*	-2.2	-2.0
CCC(CO)NCc1ccc(OC2CCCC2)cc1 (configuration not stated)	-2.9	4.4	23277*	-0.9	-10.4
O=C(CCSc1ccccc1)N1CCN(c2ccc3nnc(-c4ccco4)n3n2)CC1	/	-13.0	/	/	/
C=CCNC(=O)c1ccc(-c2nc(-c3ccc(Cl)cc3Cl)cs2)cc1	0.2	-7.4	8615	-9.3	-1.1
Clc1cccc(CSc2ncc(-c3ccccc3)[nH]2)c1	/	15.0	/	/	/
O=C(CN1C(=O)CCC1=O)NCc1nn(C2CCCC2)c2c1COCC2	/	-22.0	/	/	/
COc1ccc(CCNC(=O)CC2NCCNC2=O)cc1OC (configuration not stated)	/	-13.0	/	/	/
C=CCNc1ncnc2c1cnn2-c1ccc(OC)cc1	0.5	-21.4	16362*	-4.3	0.4
N/C(=N\OC(=O)Cc1ccccc1)c1cccnc1	7.0	/	20077*	-6.7	6.0
Cc1ccc(NC(=O)c2cc(=O)c3ccccc3o2)cc1	2.7	-6.6	21364*	-9.1	4.3
CCCn1c(=S)[nH]c2cc(OC)c(OC)cc2c1=O	-0.8	-17.1	22976*	-1.4	-2.4
CC(C)Oc1ccc(C(=O)N2C3CCC2CN(Cc2ccccc2)C3)cc1	/	7.0	/	/	/
O=C(Nc1nc(-c2ccccn2)cs1)c1ccc(N2CCOCC2)nc1	/	94.8*	/	/	/
CS(=O)(=O)c1ccc(NC(=O)C2CCN(S(C)(=O)=O)CC2)cc1	/	-6.0	/	/	/
Cc1c(C)c2cc(Cl)c(O)c(CN3CCCC(C)C3)c2oc1=O (configuration not stated)	-0.4	-11.5	22975*	-4.3	1.6
O=C(Nc1nc(-c2ccccn2)cs1)c1ccccc1Br	/	91.0*	/	/	/
N#Cc1ccccc1NC(=O)CSc1nccn1-c1ccc(C(=O)NCc2ccccc2F)cc1	/	35.0*	/	/	/
NC(=O)CSc1nnc(Cc2cccs2)n1C1CCCCC1	2.1	-10.3	19288*	3.0	0.5
O=C(NCC1CCN(c2ccncc2)CC1)c1ccsc1	/	-1.0	/	/	/
S=C(Nc1ccccc1Cl)N1CCN(Cc2ccccc2)CC1	-0.6	-11.5	2557	-0.3	-3.6
CCOc1ncc(NC(=O)c2ccccc2OC)c(N(C)C)n1	/	1.0	/	/	/
SMILES	BoNT A protease	SSB-PriA inh	Autofluor counter	Anthrax LF inh2	BoNT-F LC inh
O=C(NCCCN1CCCC1=O)c1nnc(Cc2c(F)cccc2Cl)o1	?	-1.5	22538*	-0.4	-0.9
Cn1c(=O)c2c(nc(NCc3ccc4c(c3)OCO4)n2Cc2ccccc2Cl)n(C)c1=O	-2.8	-6.6	17237*	-1.3	-7.0
CCc1cc(C(=O)OC)c(NC(=O)CC2SC(N)=NC2=O)s1 (configuration not stated)	0.4	/	1932	-0.2	3.8
CC(C)C(=O)Nc1ccc(NC(=S)NC(=O)c2ccc([N+](=O)[O-])cc2)cc1	-1.9	3.3	23025*	-2.4	-3.9
CCCCCCCCCCCCc1ccc(O)c2ncccc12	/	32.9	/	/	/
Cc1ccc(C)c(Cn2c(=O)n(CCCC(=O)NCc3ccco3)c(=O)c3sccc32)c1	-1.1	-11.7	3168	-3.9	-28.5
Cc1ccc(S(=O)(=O)N(CC(=O)Nc2cccc([N+](=O)[O-])c2)C(=O)N2CCN(C)CC2)cc1	-45.1	1.5	16418*	-12.9	-76.0
CCOC(=O)N1CCN(CC(=O)Nc2c(C(=O)OC)[nH]c3cc(C)ccc23)CC1	-2.5	4.9	23057*	-0.5	-2.9
O=C(/C=C/c1ccco1)NC(=S)Nc1ccccc1N1CCCC1	-0.1	21.8	1990	-1.9	-4.9
O=C(O)CCC(=O)N1CCN(c2nc(-c3ccccc3)c3ccccc3n2)CC1	-2.0	1.4	3212	-6.2	9.8
COc1ccc(Cl)c2sc(N(Cc3cccnc3)C(=O)CS(=O)(=O)c3ccccc3)nc12	/	4.0	/	/	/
COc1ccc(NC(=O)Cc2csc(Nc3cccc(C(F)(F)F)c3)n2)cc1OC	/	17.0*	/	/	/
C=CCN1C(=O)C(C)(C)COc2ccc(NC(=O)c3cccc(Br)c3)cc21	/	18.0	/	/	/
CN(C)c1ncc(NC(=O)c2ccc(Oc3ncccn3)cc2)c(N(C)C)n1	/	-4.0	/	/	/
CC(=O)N1c2ccccc2Oc2cc3ccccc3cc21	0.7	-8.0	6722	-4.6	-6.7
COc1cccc(/C=N/N2CCN(c3ccccc3OC)CC2)c1	-3.7	/	24263*	-4.8	-4.7
COc1ccccc1N1CCN(C(=O)C(NS(=O)(=O)c2cccs2)c2ccccc2)CC1 (configuration not stated)	-1.7	10.7	16978*	-0.4	-1.4
Cc1ccc(C(C)NC(=O)c2c(C)noc2C)cc1C (configuration not stated)	-4.0	-16.0	24941*	-2.0	-1.9
O=C(CSc1n[nH]c(-c2ccccn2)n1)Nc1ccc(Cl)cc1Cl	/	23.3	/	/	/
CC1(NC(=O)N2CCCCC2)CCS(=O)(=O)C1 (configuration not stated)	2.5	-11.6	22585*	-1.1	3.2
Cc1cc(C)c(C(=O)CSc2nc3ccccc3c(=O)[nH]2)cc1C	-0.9	-10.7	4376	-2.2	-4.7
Cc1cccc(C)c1N1C(=O)C2ON(c3ccccc3)C(c3ccncc3)C2C1=O (configuration not stated)	?	3.2	22531*	0.4	-4.0
CCOc1ccccc1NC(=O)CC1CCCCN1S(=O)(=O)c1ccccc1 (configuration not stated)	/	25.0	/	/	/
Cc1ccc(CNc2nc(C)nc3sc4c(c23)CCC4)cc1	?	-6.1	17440*	-1.2	-3.9
CCc1nc(SCC(=O)Nc2ccc3c(c2)OCCO3)c2oc3ccccc3c2n1	-0.3	-5.6	2148	-1.3	5.1
SMILES	BoNT A protease	SSB-PriA inh	Autofluor counter	Anthrax LF inh2	BoNT-F LC inh
COc1ccc([C@H]2CCN(C(=O)Cn3c(=O)oc4ccccc43)C2)cc1	/	2.0	/	/	/
COc1ccc(Br)cc1C(=O)Nc1ccccc1-c1ccccc1	-14.7	-30.7	28074*	-2.9	-15.2
COc1ccc2nc(N3CCCC3)[nH]c2c1	?	-12.7	24269*	-0.3	-2.2
CCN(CC)C(=O)CSc1nc2ccccc2c(=O)n1OC(C)C	-1.7	-11.1	17014*	-6.5	-3.3
COc1ccc([C@@H]2[C@H]3C(=O)N(c4cccc(C(F)(F)F)c4)C(=O)[C@H]3ON2C)cc1	1.9	-7.9	21509*	-0.8	3.9
Cc1ccc(NC(=S)NC(=O)CC2CC(C)(C)OC2=O)cc1 (configuration not stated)	0.2	3.2	2454	-1.1	-2.0

Bioassay records: PubChem, several laboratories
